Experimental data reported in PubChem BioAssay (Tox21).
Inconclusive results are not listed. Where a call stands in place of a potency, no number is given. The source made the active and inactive calls. The call rests on the fitted dose curve; in most records, active means well fitted curve in the direction sought with a large enough effect in the repeat runs; inconclusive means weak or mixed curves; inactive means no such curve, though single readings can be large; an effect the other way counts as inactive or inconclusive.

Experiments:
[1] = A CellTox Green Cytotoxicity Assay to monitor cytotoxicity in HepG2 cells - 0 hour (AID 1224882); further: nearly all actives have a fitted effect of over 35% in size
Procedure, shortened: (§1)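 HepG2 cells were seeded together with the CellTox Green dye at 600 cells/well, left 5 h at 37 C/5% CO2, then given compounds in DMSO. Fluorescence from dye bound to dead-cell DNA was read repeatedly over 40 h of treatment at 37 C.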

[2] = A CellTox Green Cytotoxicity Assay to monitor cytotoxicity in HEK293 cells - 8 hour (AID 1224884); further: nearly all actives have a fitted effect of over 35% in size; further: potency means the concentration at half of the fitted maximal effect
Procedure, shortened: (§2)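 HEK293 cells premixed with CellTox Green dye were seeded at 600 cells/well and left 5 h at 37 C/5% CO2 before pin transfer of 23 nL compound in DMSO. Fluorescence from dye bound to dead-cell DNA was read during 40 h treatment.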

[3] = qHTS RealTime-Glo MT Cell Viability Assay in HepG2 cells - 16 hour (AID 1224885); further: nearly all actives have a fitted effect of over 50% in size; further: potency means the concentration at half of the fitted maximal effect
Procedure, shortened: (§3)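 Real-time, nonlytic viability: 600 HepG2 cells/well mixed with NanoLuc enzyme plus prosubstrate; 5 h settle, compound (DMSO) added by pintool; luminescence monitored over 40 h at 37 C.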

[4] = qHTS RealTime-Glo MT Cell Viability Assay in HEK293 cells - 24 hour (AID 1224886); further: nearly all actives have a fitted effect of over 50% in size; further: potency means the concentration at half of the fitted maximal effect
Procedure, shortened: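 Cells + reagent dispensed (600 cells/well, HEK293) → 5 h at 37 C/5% CO2 → 23 nL compound in DMSO pinned → 40 h at 37 C → luminescence read at 0, 8, 16, 24, 32, 40 h.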

[5] = qHTS RealTime-Glo MT Cell Viability Assay in HEK293 cells - 8 hour (AID 1224887); further: nearly all actives have a fitted effect of over 50% in size; further: potency means the concentration at half of the fitted maximal effect
Procedure, shortened: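 HEK293 cells mixed with RealTime-Glo reagents (NanoLuc plus cell-permeant prosubstrate) at 600 cells/well, preincubated 5 h at 37 C/5% CO2, then given 23 nL compound in DMSO. Nonlytic luminescence from viable cells was read at 0, 8, 16, 24, 32 and 40 h.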

[6] = A CellTox Green Cytotoxicity Assay to monitor cytotoxicity in HEK293 cells - 16 hour (AID 1224888); further: nearly all actives have a fitted effect of over 35% in size; further: potency means the concentration at half of the fitted maximal effect
Procedure, shortened: as §2

[7] = qHTS RealTime-Glo MT Cell Viability Assay in HepG2 cells - 0 hour (AID 1224889); further: nearly all actives have a fitted effect of over 50% in size
Procedure, shortened: as §3

[8] = A CellTox Green Cytotoxicity Assay to monitor cytotoxicity in HepG2 cells - 8 hour (AID 1224890); further: nearly all actives have a fitted effect of over 45% in size; further: potency means the concentration at half of the fitted maximal effect
Procedure, shortened: as §1

[9] = A CellTox Green Cytotoxicity Assay to monitor cytotoxicity in HepG2 cells - 32 hour (AID 1224883); further: nearly all actives have a fitted effect of over 50% in size; further: potency means the concentration at half of the fitted maximal effect
Procedure, shortened: as §1

| Structure (SMILES) | Potency [1] | Potency [2] | Potency [3] | Potency [4] | Potency [5] | Potency [6] | Potency [7] | Potency [8] | Potency [9] |
| --- | --- | --- | --- | --- | --- | --- | --- | --- | --- |
| O=[N+]([O-])c1cc(Cl)c(Cl)c(Cl)c1Cl | inactive | inactive | inactive | inactive | inactive | inactive | inactive | inactive |  |
| Fc1ccc(C(c2ccc(F)cc2)N2CCN(C/C=C/c3ccccc3)CC2)cc1 | inactive |  |  |  |  | inactive | inactive | inactive | inactive |
| COc1ccc(-c2ccc3cc(C(=O)O)ccc3c2)cc1C12CC3CC(CC(C3)C1)C2 |  | inactive |  | 4.77 µM (active) | inactive | inactive | inactive |  | 21.3 µM (active) |
| CCCCCCCCCCCCc1ccc(O)cc1 | inactive |  | 43.6 µM (active) | 43.6 µM (active) | 43.6 µM (active) | 49 µM (active) | inactive | 17.4 µM (active) | 15.5 µM (active) |
| NC(=O)N1C(=O)C(C(=O)c2cc(Cl)cs2)c2cc(F)c(Cl)cc21 (configuration not stated) | inactive | inactive | inactive | inactive | inactive | inactive |  | inactive |  |
| Fc1ccc([C@@H]2CCNC[C@H]2COc2ccc3c(c2)OCO3)cc1 | inactive | inactive |  |  | inactive | inactive |  | inactive | 26.8 µM (active) |
| Oc1ccc2c(c1)-c1ccccc1C2 | inactive | inactive |  |  |  | inactive | inactive |  | 49 µM (active) |
| Nc1c(Cl)cc(Cl)cc1Cl | inactive | 21.6 µM (active) | inactive | inactive |  | 21.6 µM (active) | inactive | inactive |  |
| C=C(C)C(=O)OCC(O)COc1ccc(C(C)(C)c2ccc(OCC(O)COC(=O)C(=C)C)cc2)cc1 (configuration not stated) | inactive | inactive | 19.5 µM (active) | 11 µM (active) | 11 µM (active) | inactive | inactive | inactive |  |
| O=C(Nc1cccc(Cl)c1)OCC#CCCl | inactive | inactive | 43.6 µM (active) | 49 µM (active) | 43.6 µM (active) | inactive | inactive | inactive |  |
| CCc1cc(SCc2sc(-c3ccc(C(F)(F)F)cc3)nc2CN2CCN(c3ccc(OC)cc3)CC2)ccc1OCC(=O)O | inactive | inactive |  | 21.9 µM (active) |  | inactive | inactive | inactive | inactive |
| O=C(c1ccc(F)cc1)C1CCN(CCn2c(=O)[nH]c3ccccc3c2=O)CC1 |  | inactive | inactive | 9.52 µM (active) | 9.52 µM (active) |  | inactive |  | inactive |
| NC(=O)C1(N2CCCCC2)CCN(CCCN2c3ccccc3CCc3ccc(Cl)cc32)CC1 | inactive |  | 23.9 µM (active) | 21.3 µM (active) | 23.9 µM (active) |  | inactive |  | 23.9 µM (active) |
| CCCN(CCC)c1c([N+](=O)[O-])cc(C(F)(F)F)c(N)c1[N+](=O)[O-] | inactive |  | 48.9 µM (active) | 19.4 µM (active) | 9.75 µM (active) |  |  |  | 54.8 µM (active) |
